Among the data in paper PMC7862700, “An all-to-all approach to the identification of sequence-specific readers for epigenetic DNA modifications on cytosine” are binding signal values, retold here.

Holding throughout (test): DAPPL (digital affinity profiling via proximity ligation, sequencing); 10 mM Tris-HCl pH 7.5, 50 mM NaCl, 1 mM DTT, 4% glycerol, room temperature, 30 min; GST-TFs on glutathione beads, 16-mer random dsDNA library, 0.1% formaldehyde crosslink after washing; high values mean tight binding
Holding throughout (conditions): protein: recombinant; tags: N-terminal GST; dsDNA, one strand shown

Experiment [1] has as its target T1, ELK1 (Homo sapiens, UniProt P19419 1-428).
T1 sequence: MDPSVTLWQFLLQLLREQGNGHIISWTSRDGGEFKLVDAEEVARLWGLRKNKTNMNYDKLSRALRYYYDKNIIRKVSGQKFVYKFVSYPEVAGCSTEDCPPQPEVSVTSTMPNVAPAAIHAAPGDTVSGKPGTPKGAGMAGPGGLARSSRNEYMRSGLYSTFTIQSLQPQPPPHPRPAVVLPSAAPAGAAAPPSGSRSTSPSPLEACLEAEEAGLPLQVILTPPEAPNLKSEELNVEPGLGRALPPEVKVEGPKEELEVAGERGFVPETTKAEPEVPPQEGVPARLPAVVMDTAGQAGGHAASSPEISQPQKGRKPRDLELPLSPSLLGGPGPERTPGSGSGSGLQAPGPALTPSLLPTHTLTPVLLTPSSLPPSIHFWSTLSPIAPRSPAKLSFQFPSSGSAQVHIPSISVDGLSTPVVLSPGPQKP
A digest of the protocol:
(§1)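 Beads coated with glutathione captured GST-fused human transcription factors that had been expressed in yeast, and the factors were then given DNA barcodes and pooled with a tag-only sample. The pools were incubated with 200 nmole of a random double-stranded 16-mer DNA library in Tris/NaCl/DTT/glycerol buffer for 30 min at room temperature, washed, crosslinked with 0.1% formaldehyde and proximity-ligated with BsaI/T4 ligase at 37 °C for 1 h. PCR amplification and Illumina NextSeq500 sequencing came last. Binding signal is each hexamer's read frequency for a factor divided by its frequency for the tag-only sample.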

Experiment [2] addresses T2, GABPA (Homo sapiens, UniProt Q06546 1-454).
T2 sequence: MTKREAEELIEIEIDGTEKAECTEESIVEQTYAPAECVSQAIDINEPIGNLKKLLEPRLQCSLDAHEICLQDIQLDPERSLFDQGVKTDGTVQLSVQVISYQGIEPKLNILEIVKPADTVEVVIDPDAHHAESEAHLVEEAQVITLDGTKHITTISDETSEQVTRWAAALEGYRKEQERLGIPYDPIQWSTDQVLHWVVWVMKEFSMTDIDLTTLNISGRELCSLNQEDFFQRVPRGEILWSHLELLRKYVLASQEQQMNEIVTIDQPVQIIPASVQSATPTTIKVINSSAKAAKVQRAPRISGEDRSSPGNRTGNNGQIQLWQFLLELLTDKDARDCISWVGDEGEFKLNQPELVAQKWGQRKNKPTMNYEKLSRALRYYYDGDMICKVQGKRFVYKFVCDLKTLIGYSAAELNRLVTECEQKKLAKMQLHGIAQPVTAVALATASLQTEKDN
Put shortly:
as §1

Experiment [3] has as its target T3, ERG (Homo sapiens, UniProt P11308 1-479).
T3 sequence: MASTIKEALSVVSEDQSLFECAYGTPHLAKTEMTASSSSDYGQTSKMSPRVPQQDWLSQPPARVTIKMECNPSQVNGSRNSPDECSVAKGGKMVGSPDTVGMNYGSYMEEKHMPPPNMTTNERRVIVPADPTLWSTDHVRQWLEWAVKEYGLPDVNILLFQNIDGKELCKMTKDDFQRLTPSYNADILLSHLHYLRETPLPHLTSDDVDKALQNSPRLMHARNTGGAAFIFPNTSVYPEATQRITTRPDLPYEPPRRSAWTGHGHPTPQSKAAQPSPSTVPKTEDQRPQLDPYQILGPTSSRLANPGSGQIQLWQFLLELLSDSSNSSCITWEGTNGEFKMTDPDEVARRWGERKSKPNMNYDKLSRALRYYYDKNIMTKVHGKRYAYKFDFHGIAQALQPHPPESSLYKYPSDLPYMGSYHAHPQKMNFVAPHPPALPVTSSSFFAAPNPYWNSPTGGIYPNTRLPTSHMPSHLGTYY
A digest of the protocol: as §1

The target of experiment [4] is ELF1 (Homo sapiens, UniProt P32519 1-619). A digest of the protocol:
as §1

For experiment [5], the target named is T4, EHF (Homo sapiens, UniProt Q9NZC4 1-300).
T4 sequence: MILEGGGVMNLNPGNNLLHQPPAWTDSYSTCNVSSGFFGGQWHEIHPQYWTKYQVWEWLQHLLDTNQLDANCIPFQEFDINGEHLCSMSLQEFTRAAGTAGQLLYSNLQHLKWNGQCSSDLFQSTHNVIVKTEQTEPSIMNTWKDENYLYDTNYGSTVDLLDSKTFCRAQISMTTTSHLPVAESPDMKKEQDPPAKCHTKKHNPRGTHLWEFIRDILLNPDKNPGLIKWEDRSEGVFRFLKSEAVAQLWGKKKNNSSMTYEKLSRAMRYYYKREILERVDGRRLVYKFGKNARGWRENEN
Put shortly:
as §1

The target of experiment [6] is SPI1 (Homo sapiens, UniProt P17947 1-270). A digest of the protocol:
as §1

For experiment [7], the target named is SPIB (Homo sapiens, UniProt Q01892 1-262). Put shortly: as §1
SPIB, sequence (Q01892 whole entry): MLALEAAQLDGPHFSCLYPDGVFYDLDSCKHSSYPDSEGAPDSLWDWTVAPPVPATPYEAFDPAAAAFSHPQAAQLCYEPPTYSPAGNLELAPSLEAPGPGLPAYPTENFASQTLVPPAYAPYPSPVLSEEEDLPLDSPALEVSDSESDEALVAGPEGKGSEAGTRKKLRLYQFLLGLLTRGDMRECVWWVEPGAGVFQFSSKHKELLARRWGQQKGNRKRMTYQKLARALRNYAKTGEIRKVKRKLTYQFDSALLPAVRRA
Experiment [8] deals with T5, FEV (Homo sapiens, UniProt Q99581 1-238).
T5 sequence: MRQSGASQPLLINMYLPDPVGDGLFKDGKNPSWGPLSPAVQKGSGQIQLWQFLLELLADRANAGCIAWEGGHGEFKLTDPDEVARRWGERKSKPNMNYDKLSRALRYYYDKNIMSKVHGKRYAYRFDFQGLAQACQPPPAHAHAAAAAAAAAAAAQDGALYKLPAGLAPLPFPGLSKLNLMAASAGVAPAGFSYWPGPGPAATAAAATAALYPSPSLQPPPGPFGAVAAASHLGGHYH
Put shortly: as §1

In experiment [9] the target is ETV5 (Homo sapiens, UniProt P41161 1-510). A digest of the protocol:
as §1

Experiment [10] has as its target ELF4 (Homo sapiens, UniProt Q99607 1-663). A digest of the protocol:
as §1

Experiment [11] deals with T6, ELK4 (Homo sapiens, UniProt P28324-2 1-405).
T6 sequence: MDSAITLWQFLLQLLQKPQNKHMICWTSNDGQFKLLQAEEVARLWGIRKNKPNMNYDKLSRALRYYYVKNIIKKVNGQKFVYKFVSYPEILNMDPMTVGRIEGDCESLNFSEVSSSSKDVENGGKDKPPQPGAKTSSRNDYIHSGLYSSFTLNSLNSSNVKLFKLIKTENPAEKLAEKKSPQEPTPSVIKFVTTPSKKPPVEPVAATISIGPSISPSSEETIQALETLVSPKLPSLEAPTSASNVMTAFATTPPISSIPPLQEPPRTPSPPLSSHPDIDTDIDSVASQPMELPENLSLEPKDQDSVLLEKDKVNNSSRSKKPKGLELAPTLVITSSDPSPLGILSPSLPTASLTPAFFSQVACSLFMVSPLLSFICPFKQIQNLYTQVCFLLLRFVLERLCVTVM
A digest of the protocol: as §1

Experiment [12] concerns the target ETV1 (Homo sapiens, UniProt P50549 1-477). A digest of the protocol: as §1
Experiment [13] concerns the target T7, ETV3L (Homo sapiens, UniProt Q6ZN32 1-361).
T7 sequence: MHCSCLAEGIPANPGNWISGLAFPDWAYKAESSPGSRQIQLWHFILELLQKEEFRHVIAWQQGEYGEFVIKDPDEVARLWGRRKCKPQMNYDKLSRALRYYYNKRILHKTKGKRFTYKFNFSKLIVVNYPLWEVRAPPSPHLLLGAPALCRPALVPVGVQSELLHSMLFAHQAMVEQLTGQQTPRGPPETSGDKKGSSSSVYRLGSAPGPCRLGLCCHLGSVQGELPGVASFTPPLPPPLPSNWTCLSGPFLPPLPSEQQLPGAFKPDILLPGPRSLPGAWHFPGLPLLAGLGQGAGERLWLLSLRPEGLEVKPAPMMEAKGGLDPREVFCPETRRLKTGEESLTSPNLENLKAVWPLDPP
Put shortly: as §1

Experiment [14] deals with T8, ETS2 (Homo sapiens, UniProt P15036 1-469).
T8 sequence: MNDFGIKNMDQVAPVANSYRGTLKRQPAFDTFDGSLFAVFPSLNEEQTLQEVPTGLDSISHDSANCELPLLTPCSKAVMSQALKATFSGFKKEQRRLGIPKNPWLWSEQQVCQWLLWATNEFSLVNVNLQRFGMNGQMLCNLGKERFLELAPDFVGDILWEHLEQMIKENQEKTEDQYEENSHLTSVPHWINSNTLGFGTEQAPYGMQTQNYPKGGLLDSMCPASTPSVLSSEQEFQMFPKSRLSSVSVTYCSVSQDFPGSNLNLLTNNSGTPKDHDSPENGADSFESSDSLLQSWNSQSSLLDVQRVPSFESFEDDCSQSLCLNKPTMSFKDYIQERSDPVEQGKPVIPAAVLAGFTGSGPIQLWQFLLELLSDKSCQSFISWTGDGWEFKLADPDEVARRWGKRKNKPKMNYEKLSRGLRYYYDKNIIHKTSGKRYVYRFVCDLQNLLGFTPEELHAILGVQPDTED
A digest of the protocol:
as §1

Experiment [15] addresses T9, SPDEF (Homo sapiens, UniProt O95238 1-335).
T9 sequence: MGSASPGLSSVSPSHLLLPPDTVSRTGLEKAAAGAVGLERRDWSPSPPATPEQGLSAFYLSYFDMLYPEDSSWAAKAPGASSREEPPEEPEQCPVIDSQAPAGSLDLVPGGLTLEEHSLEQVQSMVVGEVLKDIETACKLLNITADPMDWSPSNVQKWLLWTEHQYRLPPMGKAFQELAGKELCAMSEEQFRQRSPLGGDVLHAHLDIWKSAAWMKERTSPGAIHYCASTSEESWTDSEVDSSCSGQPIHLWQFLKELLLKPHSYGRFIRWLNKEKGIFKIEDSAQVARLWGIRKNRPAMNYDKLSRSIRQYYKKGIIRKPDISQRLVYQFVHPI
Put shortly:
as §1

In experiment [16] the target is T10, ETV7 (Homo sapiens, UniProt Q9Y603 1-341).
T10 sequence: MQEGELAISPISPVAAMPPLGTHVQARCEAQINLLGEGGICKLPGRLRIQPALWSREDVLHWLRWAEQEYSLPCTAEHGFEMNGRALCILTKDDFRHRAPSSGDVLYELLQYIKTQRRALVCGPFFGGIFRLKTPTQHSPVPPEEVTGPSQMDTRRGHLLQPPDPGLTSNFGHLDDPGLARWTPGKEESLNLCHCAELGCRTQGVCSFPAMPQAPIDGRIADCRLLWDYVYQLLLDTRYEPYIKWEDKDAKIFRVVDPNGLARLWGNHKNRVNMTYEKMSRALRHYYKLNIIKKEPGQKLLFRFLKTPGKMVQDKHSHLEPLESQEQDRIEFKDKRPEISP
A digest of the protocol: as §1

In experiment [17] the target is T11, ETV3 (Homo sapiens, UniProt P41162-2 1-143).
T11 sequence: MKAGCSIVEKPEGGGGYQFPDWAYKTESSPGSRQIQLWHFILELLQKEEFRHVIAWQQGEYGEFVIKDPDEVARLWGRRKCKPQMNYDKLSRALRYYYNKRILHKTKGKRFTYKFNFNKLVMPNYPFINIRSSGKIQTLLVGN
Put shortly:
as §1

In experiment [18] the target is ETV6 (Homo sapiens, UniProt P41212 1-452). Put shortly: as §1
ETV6, sequence (P41212 whole entry): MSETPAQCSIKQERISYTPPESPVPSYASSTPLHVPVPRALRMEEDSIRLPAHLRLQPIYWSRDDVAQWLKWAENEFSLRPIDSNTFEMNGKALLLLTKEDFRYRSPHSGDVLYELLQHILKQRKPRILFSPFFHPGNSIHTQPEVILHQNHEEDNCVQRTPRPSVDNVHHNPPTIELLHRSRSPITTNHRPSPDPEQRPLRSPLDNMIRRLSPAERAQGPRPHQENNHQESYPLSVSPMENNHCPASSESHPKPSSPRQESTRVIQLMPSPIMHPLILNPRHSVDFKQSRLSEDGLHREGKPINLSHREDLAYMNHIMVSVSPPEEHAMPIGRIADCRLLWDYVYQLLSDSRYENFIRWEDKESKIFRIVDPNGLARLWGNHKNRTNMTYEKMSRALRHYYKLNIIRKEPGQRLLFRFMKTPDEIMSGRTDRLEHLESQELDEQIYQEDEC

ETV1, sequence (P50549 whole entry): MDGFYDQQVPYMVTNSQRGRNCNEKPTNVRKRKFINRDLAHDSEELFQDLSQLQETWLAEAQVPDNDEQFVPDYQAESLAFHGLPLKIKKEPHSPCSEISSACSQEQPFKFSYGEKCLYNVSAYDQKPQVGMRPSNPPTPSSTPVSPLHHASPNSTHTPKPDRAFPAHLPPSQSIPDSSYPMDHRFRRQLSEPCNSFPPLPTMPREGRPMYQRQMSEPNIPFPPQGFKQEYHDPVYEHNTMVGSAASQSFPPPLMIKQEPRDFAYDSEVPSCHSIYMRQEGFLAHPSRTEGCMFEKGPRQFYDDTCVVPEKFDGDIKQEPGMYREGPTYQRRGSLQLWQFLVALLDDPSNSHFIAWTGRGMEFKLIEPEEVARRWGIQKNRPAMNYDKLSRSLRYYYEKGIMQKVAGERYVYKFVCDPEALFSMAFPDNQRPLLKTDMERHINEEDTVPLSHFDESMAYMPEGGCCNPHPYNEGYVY
ELF1, sequence (P32519 whole entry): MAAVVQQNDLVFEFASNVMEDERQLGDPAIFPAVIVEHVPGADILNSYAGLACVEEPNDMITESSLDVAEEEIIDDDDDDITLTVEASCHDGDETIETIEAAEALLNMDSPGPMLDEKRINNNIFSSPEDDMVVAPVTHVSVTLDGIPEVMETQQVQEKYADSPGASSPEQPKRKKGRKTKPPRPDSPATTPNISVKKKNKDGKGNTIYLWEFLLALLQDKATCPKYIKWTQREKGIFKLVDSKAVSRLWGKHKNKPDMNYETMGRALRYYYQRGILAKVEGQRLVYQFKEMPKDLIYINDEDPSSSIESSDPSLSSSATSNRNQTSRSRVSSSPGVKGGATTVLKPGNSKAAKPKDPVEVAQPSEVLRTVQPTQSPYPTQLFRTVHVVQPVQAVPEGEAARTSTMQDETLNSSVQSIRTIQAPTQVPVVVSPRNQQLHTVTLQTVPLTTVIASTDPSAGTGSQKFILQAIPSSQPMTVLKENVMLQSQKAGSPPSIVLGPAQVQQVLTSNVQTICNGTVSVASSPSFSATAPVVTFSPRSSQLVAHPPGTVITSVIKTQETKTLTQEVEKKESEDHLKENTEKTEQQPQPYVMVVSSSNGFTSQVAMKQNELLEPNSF
ETV5, sequence (P41161 whole entry): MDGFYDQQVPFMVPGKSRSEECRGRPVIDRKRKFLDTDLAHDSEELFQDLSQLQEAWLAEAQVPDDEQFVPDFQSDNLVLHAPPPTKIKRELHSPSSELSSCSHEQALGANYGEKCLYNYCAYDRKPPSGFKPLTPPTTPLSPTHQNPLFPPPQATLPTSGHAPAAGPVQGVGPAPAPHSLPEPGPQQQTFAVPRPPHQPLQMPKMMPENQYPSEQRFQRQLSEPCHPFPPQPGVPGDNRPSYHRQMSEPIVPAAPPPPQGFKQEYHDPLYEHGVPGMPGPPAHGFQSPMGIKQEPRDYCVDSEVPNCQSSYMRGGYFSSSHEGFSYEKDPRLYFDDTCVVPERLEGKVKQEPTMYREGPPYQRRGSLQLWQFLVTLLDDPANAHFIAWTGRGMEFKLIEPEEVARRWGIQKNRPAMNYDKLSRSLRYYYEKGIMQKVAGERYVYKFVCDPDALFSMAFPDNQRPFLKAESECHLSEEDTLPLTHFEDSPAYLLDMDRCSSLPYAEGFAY
ELF4, sequence (Q99607 whole entry): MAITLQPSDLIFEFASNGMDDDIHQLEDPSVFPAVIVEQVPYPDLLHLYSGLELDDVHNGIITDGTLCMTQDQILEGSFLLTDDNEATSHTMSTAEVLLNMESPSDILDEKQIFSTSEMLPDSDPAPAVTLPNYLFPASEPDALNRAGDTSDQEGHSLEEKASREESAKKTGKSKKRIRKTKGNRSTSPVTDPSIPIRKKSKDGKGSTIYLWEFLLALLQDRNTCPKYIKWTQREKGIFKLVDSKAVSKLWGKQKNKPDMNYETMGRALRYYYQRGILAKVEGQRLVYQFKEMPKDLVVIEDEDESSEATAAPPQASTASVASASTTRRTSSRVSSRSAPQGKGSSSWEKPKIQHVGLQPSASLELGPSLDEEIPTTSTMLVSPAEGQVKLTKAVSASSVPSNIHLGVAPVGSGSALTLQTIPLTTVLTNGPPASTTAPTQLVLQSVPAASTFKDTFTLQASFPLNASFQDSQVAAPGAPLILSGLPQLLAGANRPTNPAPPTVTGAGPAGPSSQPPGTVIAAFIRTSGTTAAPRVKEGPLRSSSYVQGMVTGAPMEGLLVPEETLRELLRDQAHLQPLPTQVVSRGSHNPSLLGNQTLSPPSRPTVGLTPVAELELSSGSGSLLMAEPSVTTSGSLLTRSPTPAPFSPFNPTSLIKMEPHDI

On to ACCGGC, for which the binding signal in experiment [1] is 1.08 fold enrichment (6-mer frequency, TF over GST control); in [2] it was 1.12 fold enrichment (6-mer frequency, TF over GST control); in experiment [3], 1.13 fold enrichment (6-mer frequency, TF over GST control); in [4], 1.19 fold enrichment (6-mer frequency, TF over GST control); in experiment [5] it was 1.12 fold enrichment (6-mer frequency, TF over GST control); in experiment [6], 1.17 fold enrichment (6-mer frequency, TF over GST control). In addition, the binding signal was 1.3 fold enrichment (6-mer frequency, TF over GST control) in [7]; 1.14 fold enrichment (6-mer frequency, TF over GST control) in experiment [8]; 1.1 fold enrichment (6-mer frequency, TF over GST control) in experiment [9]; 1.03 fold enrichment (6-mer frequency, TF over GST control) in [10]; 1.1 fold enrichment (6-mer frequency, TF over GST control) in [11]; 1.23 fold enrichment (6-mer frequency, TF over GST control) in [12]. The binding signal was 1.21 fold enrichment (6-mer frequency, TF over GST control) in experiment [13]; 1.17 fold enrichment (6-mer frequency, TF over GST control) in [14]; 1.05 fold enrichment (6-mer frequency, TF over GST control) in experiment [15]; 1.06 fold enrichment (6-mer frequency, TF over GST control) in [16]; 1.15 fold enrichment (6-mer frequency, TF over GST control) in [17]; 1.31 fold enrichment (6-mer frequency, TF over GST control) in [18].
